# Screens (PubChem)
# Compounds with a hit are over-represented: about 12% of the library has one in this group of screens.
# FMDV antiviral – blocks foot and mouth disease virus | AID 1159524 | Potency, µM (titrated, usually from 57.9 µM), for inactives: at the highest dose activity change, negative = inhibition, hits mostly inhibitors | FMDV antiviral cell-based qHTS | 410,000 tested, 1.2% active; calls by dose curve; tested in HEK293T cells; further: read-out not given here; potency means the concentration at half of the fitted maximal effect; on the % scale 0 is the no-effect control and ±100 the full control effect; nearly all actives have a fitted effect of over 45% in size
# CHX counter – counter-screen for Shiga toxin inhibitors: cycloheximide protein synthesis inhibition; AID 2314; cell reporter, cycloheximide protein synthesis inhibition counterscreen; 300,000 tested, 12% active; max response, %; in the data active means max response mostly above about 13%, no sharp cut-off; inactive means mostly below about 14%; further: read at 38.3 µM for the half of the compounds with a filed dose; 0% is about no effect
# Sm TGR inh – S. mansoni TGR enzyme inhibition; Potency, µM (highest dose often 114 µM), without a hit: top-dose activity change, negative = inhibition, usual class: inhibitors; purified TGR, DTNB reduction, TNB absorbance 405 nm; 360,000 tested, 3% active; Q962Y6; active means well fitted inhibition curve with a large enough effect; inconclusive means small, poorly fitted or top-dose-only effect; inactive means no such curve, though single readings can be large or run the other way; further: potency means the concentration at half of the fitted maximal effect; on the % scale 0 is the no-effect control and ±100 the full control effect; nearly all actives have a fitted effect of over 60% in size
#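 Kinetic colorimetric format: TGR-catalysed, NADPH-driven DTNB reduction monitored via TNB absorbance. Enzyme dispensed at 20 nM; compound exposure 15 min at room temperature before reaction start.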
# Shiga toxin inh – inhibitors of Shiga toxin in Vero cells | Vero cells, Shiga toxin protein synthesis inhibition reporter | inhibition, % at 38.7 µM | 290,000 tested, 9.2% active | AID 2315; in the data active means inhibition mostly above about 28%, no sharp cut-off; inactive means mostly below about 43%; further: 0% is about no effect
# Active calls of the source: *; ? = inconclusive; · = no result given; [ ] = dose if it differs, or a comment.
SMILES,FMDV antiviral,CHX counter,Sm TGR inh,Shiga toxin inh
Cc1c(C(=O)NCc2ccccc2F)oc2ccccc12,25.1%,-4.5,-2.9%,-13.0
COc1ccc(C(=O)N2CCc3cc(OC)c(OC)cc3C2COc2ccc3c(C)cc(=O)oc3c2)c(OC)c1 (stereo not given),0.0%,·,-2.3%,·
CCOC(=O)N1CCN(S(=O)(=O)c2ccc(C(=O)N(CCN(CC)CC)c3nc4ccc(C)cc4s3)cc2)CC1,0.8%,22.5*,-7.9%,19.2
COc1cc(OC)c(NC(=O)CCn2cccn2)cc1Cl,-5.6%,·,6.7%,·
CSc1ccc(/C=C/C(=O)OCC(=O)N(C)CCC#N)cc1,9.0%,19.9*,5.6%,31.2*
COc1cc(CNc2cccc(F)c2)cc(Br)c1O,-1.1%,8.9,12.6µM*,12.6
O=C(Nc1cc2c(cc1Br)OCCCO2)c1ccccc1,20.6%,78.3*,-13.8%,123.2*
Cc1cc(Cl)ccc1NC(=O)CN1C(=O)C(=O)c2ccccc21,6.2%,·,-2.8%,·
Cc1ccc2cc(C(c3nnnn3C3CCCC3)N3CCN(c4ccccc4)CC3)c(=O)[nH]c2c1 (stereo not given),-12.6%,-3.4,12.6µM*,-3.6
Cn1c(SCc2ccccc2Cl)nc(=O)c2c1NC(=O)CC2c1cc(F)ccc1F (stereo not given),-8.9%,·,0.8%,·
COc1cc(C)ccc1OCCON1C(=O)CCC1=O,2.4%,31.6*,·,55.3
NC(=O)COc1ccccc1,-8.5%,-1.9,1.3%,-11.5
COC(=O)C1=C(C)N(Cc2ccccc2)C(=O)N[C@H]1c1ccc(Br)cc1,0.0%,-4.5,1.2%,10.8
COc1ccc(N=Cc2c(O)c3ccccc3oc2=O)cc1,10.6%,32.4*,-4.4%,60.6*
CNS(=O)(=O)c1cccc(C(=O)OCc2csc(-c3ccccc3)n2)c1,-11.2%,32.8*,-8.9%,62.5*
Cc1cccc(OCCCn2c(CCNC(=O)C3CCCCC3)nc3ccccc32)c1,-22.5%,10.2,0.6%,47.7
Cc1ccc(C(=O)NC(=S)Nc2ccc3c(c2)OCCO3)c(C)c1,-2.8%,33.2*,?,71.0*
CN(C)c1ccc(/C=N/NC(=O)CCC(=O)NCc2ccccc2)cc1,6.0%,-1.5,-0.2%,1.3
Cn1c(N)c(C(=O)COC(=O)c2cc(C(F)(F)F)nc3ccccc23)c(=O)n(C)c1=O,·,-3.6,-1.9%,-5.2
Cc1ccc2c(c1)c(CC(NC(=O)c1ccccc1Oc1ccccc1)C(=O)O)cn2C(=O)OCc1ccccc1 (stereo not given),·,-2.7,·,-6.1
O=C(CNC(=O)c1cccc(F)c1)N/N=C/c1cccnc1,-5.9%,6.9,3.5%,2.2
Cc1ccc(N=CNc2ccc(C)cc2C)c(C)c1,18.1%,-1.9,-4.2%,-2.5
Cc1cc2oc(C(=O)N(Cc3ccccc3F)C3CCS(=O)(=O)C3)c(C)c2cc1Cl (stereo not given),?,·,4.3%,·
CCn1c(C)csc1=NC(=O)c1ccccc1,37.1%,28.8*,2.6%,33.7*
O=S(=O)(O)c1cccc(N=Nc2c(O)ccc3ccccc23)c1,-8.7%,-1.9,20µM*,-6.4
SMILES,FMDV antiviral,CHX counter,Sm TGR inh,Shiga toxin inh
CN(Cc1ccc(F)cc1)C(=O)c1cc(COc2ccc(F)cc2F)on1,13.3%,-2.5,-0.6%,-10.6
O=[N+]([O-])c1ccc(Sc2cccc[n+]2[O-])c2nonc12,6.31µM*,3.1,0.282µM*,-1.9
COc1ccc(/C=C/C(=O)NC(=S)NNC(=O)c2cccnc2)cc1OC,7.7%,2.5,3.3%,32.1
Cn1c(=NC(=O)COc2ccccc2)sc2cccc(F)c21,8.5%,14.4,7.0%,-9.7
CS(=O)(=O)c1cccc(C(=O)Nc2cccc(-c3nc4ccccc4[nH]3)c2)c1,11.2%,1.5,-27.8%,16.6
CCCCOc1ccc(C(=O)NCc2cn3cccc(C)c3n2)cc1,-15.2%,·,2.1%,·
CCN(Cc1ccccc1)C(=O)Cn1c(=O)n(-c2ccc(Cl)c(Cl)c2)c(=O)c2c(C)c(C(=O)N(C)C)sc21,-15.5%,·,-17.9%,·
C/C(=C\C(=O)c1ccc(Br)cc1)NCc1ccccc1,-8.5%,18.7*,0.9%,62.2
CCOC(=O)c1c(C)[nH]c(C)c1S(=O)(=O)N1CCC(C(=O)Nc2ccccc2CC)CC1,3.4%,·,0.2%,·
COc1ccc2c(c1)CC/C(=C/c1ccco1)C2=O,13.8%,56.4*,-1.0%,120.2*
Cc1nn(CCC(=O)Nc2ccc(Cl)cc2)c(C)c1S(=O)(=O)N1CCCCC1,-23.3%,·,-4.6%,·
O=C(OCCCc1cc2ccccc2c(=O)o1)c1ccccc1C(F)(F)F,-5.2%,·,11.2µM*,·
COC(=O)Nc1ccc(SCC(=O)c2ccccc2)cc1,16.4%,51.0*,-10.8%,61.9*
Clc1ccc(C(c2nnnn2C2CCCC2)N2CCN(Cc3ccncc3)CC2)cc1 (stereo not given),6.5%,-2.8,0.4%,-6.9
Fc1ccc(-c2nc3n(n2)Cc2ccccc2-3)cc1,-58.8%,42.2*,0.0%,66.2*
CCc1ccc(CN(C)Cc2nc(Cc3ccc(OC)c(OC)c3)no2)nc1,?,-2.5,31.6µM*,-5.9
CC(C)(C)S(=O)(=O)c1cnc(-c2ccc(Cl)cc2)nc1N,46.5%,22.2*,8.7%,46.8*
CC(C)(C)c1ccc(C(=O)Oc2ccc3c(c2)OCC3=O)cc1,28.8%,53.9*,3.2%,85.6*
Cc1ccc(SCC(=O)N2CC(C)OC(C)C2)cc1 (stereo not given),33.9%,-1.6,-16.2%,-7.8
O=C(O)Cc1csc(-c2ccccc2)n1,17.2%,16.3,-1.6%,21.0
COc1ccc(-c2nc(NC(=O)c3c(C)noc3C)sc2C)cc1,?,·,-2.8%,·
O=C(Cn1cnc2ccccc2c1=O)Nc1nc2ccccc2s1,43.5%,-2.3,·,15.3
COc1ccc(C(=O)CC2(O)C(=O)N(CCc3ccccc3)c3ccc(Br)cc32)cc1OC (stereo not given),-26.0%,·,4.8%,·
Cc1ccccc1OCCSc1nnc(-c2ccc([N+](=O)[O-])cc2)o1,-24.5%,·,10.0%,·
CC(=O)Nc1ccc2nc(NC(=O)c3cccs3)sc2c1,-0.9%,42.9*,5.8%,77.5*
SMILES,FMDV antiviral,CHX counter,Sm TGR inh,Shiga toxin inh
CS(=O)(=O)Nc1ccc(OCc2ccccc2)cc1,0.0%,18.6*,-8.0%,55.0
COc1cc(/C=N/NC(=O)c2ccoc2C)cc(OC)c1O,35.0%,47.2*,-5.8%,83.4*
CC(C)C(=O)N/N=C/c1ccc(OCc2ccccc2)cc1,-23.5%,3.2,12.6%,26.7
CCC1CN(C(=O)Nc2ccccc2C(F)(F)F)c2ccccc2S1 (stereo not given),-6.7%,·,-0.7%,·
O=C(CCl)NC1CCCc2ccccc21 (stereo not given),?,-1.0,25.1µM*,-13.1
CNc1ncnc2ccc(-c3ccc4c(c3)OCO4)cc12,-18.6%,·,·,·
CCN(CC)C(=S)SCC(=O)c1c(C)[nH]c2ccccc12,?,15.4*,-11.1%,22.3
CN1CCN(c2ncc3nc(-c4cn(C)c5ccccc45)c(=O)n(-c4ccccc4)c3n2)CC1,-13.6%,·,·,·
O=C(NCc1cccs1)c1csc2c1CCCCC2,·,21.1*,-22.1%,19.2
O=C(COc1ccccc1)Nc1ncccn1,·,14.0,-3.5%,23.1
Cc1ccc(-c2nc3n(n2)Cc2ccccc2-3)cc1,-83.7%,19.6*,-4.5%,13.7
O=c1c2sc3ccccc3c2n(Cc2ccc(F)cc2Cl)c(=O)n1Cc1ccccc1,-8.4%,·,1.1%,·
CCOC(=O)c1ccc(N=c2sc(C(=O)OC)cc(=O)n2C2CC2)cc1,?,1.0,-26.7%,-2.9
CN(C(=S)Nc1ccc(SC(F)F)cc1)c1ccc(O)cc1,-4.8%,23.5*,-26.7%,18.3
O=C(CSc1ncnc2c1oc1ccccc12)NCc1ccco1,·,30.1*,28.2µM*,51.4*
COc1ccc(Cc2noc(CN(C)Cc3ccc(-n4cccn4)cc3)n2)cc1OC,?,-2.7,-7.4%,-15.8
CCOCCc1nnc(NC(=O)c2cccc(F)c2)s1,18.4%,20.1*,4.1%,40.9*
COC(=O)c1cccc(Nc2c(-c3ccc(SC)cc3)nc3nc[nH]n23)c1,53.0%,·,-0.1%,·
N#C/C(=C/c1ccc(Br)o1)C(N)=O,-18.0%,-6.1,-22.7%,7.9
